Source: PubChem
Rows were chosen to be rich in hits. Some 6.5% of all compounds tested hit in one or more screens of this group.
TGFb inhibitor: qHTS for Inhibitors of TGF-b. Potency, µM (doses to about 46.1 µM), for inactives: at the top dose activity, negative = inhibition, usual class: inhibitors. AID 588855, 2011. hit rate 1.2% among 410,000. HepG2 CAGA-GFP TGF-b/SMAD3 reporter, GFP fluorescence, 18 h; TGF-beta stimulated, 500 pg/mL final; further: potency means the concentration at half of the fitted maximal effect; on the % scale 0 is the no-effect control and ±100 the full control effect; nearly all actives have a fitted effect of over 65% in size
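HEPG2 CAGA-GFP cells (1000/well, DMEM with 1% FBS) were pre-incubated 2 h at 37 degrees C, given compound by pin tool, then stimulated with TGF-beta at 500 pg/mL final for 18 h before per-cell GFP fluorescence imaging.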
Giardia kill: Small Molecules that selectively kill Giardia lamblia: qHTS; Giardia lamblia trophozoite viability; activity change, % at 7.66 µM, hits read low; hit rate 0.15% among 340,000; AID 540267, 2011; in the data active means activity change below about -80%; inconclusive means between about -30% and that limit;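 further: parasites exposed to compound for two days anaerobically before the ATP read; on the % scale 0 is the no-effect control and ±100 the full control effect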
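Compounds were tested on trophozoites seeded at 100 cells/well and held 48 hrs at 37 deg C anaerobically. An ATP-based luminescent kit measured the remaining live cells.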
IL1B secr inh: qHTS for Inhibitors of Inflammasome Signaling: IL-1-beta AlphaLISA Primary Screen | activity change, % at 57.5 µM | THP-1 LPS/ATP IL-1B secretion, AlphaLISA, 16 h; stronger effect = lower value | AID 743279, 2014 | hit rate 4.7% among 360,000; in the data active means activity change below about -50%; inconclusive means mostly about -30% to -49%; further: on the % scale 0 is the no-effect control and ±100 the full control effect
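Secreted IL-1B measured by AlphaLISA bead assay after 16 h compound exposure of THP-1 cells; compounds (final up to 57.5 uM) added 1 h before LPS (250 ng/mL) and ATP (1.25 mM) stimulation; lower signal means less secretion.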
HT1080 IDH1KD tx: qHTS for induction of synthetic lethality in tumor cells producing 2HG: qHTS for the HT-1080-IDH1KD cell line; HT-1080 IDH1 knockdown viability, ATP luminescence, 48 h; Potency, µM (top dose mostly 46.1 µM), inactives show at the top dose activity, negative = toxicity, actives largely listed as cytotoxic; hit rate 2% among 360,000;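 further: potency means the concentration at half of the fitted maximal effect; 0% = DMSO wells and -100% = cell-free medium wells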
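After a 2 h attachment period, IDH1KD HT-1080 cells took pin-transferred compound for 48 h at 37 °C; ATP-based luminescence after 10 min room-temperature reagent incubation reported viability.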
HT1080NT lethal: qHTS for induction of synthetic lethality in tumor cells producing 2HG: qHTS for the HT-1080-NT fibrosarcoma cell line | HT-1080-NT fibrosarcoma viability, CellTiter-Glo ATP luminescence, 48 h | Potency, µM (highest dose often 46.1 µM), inactives show at the top dose activity, negative = less viability, hits mostly cytotoxic | hit rate 1.6% among 360,000 | AID 686970, 2013;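 further: NT is the 2HG producing partner of a matched IDH1 knockdown line; potency means the concentration at half of the fitted maximal effect; 0% = DMSO-treated cells and -100% = media-only wells without cells; nearly all actives have a fitted effect of over 55% in size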
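HT-1080-NT fibrosarcoma cells (2HG-overproducing), 750 cells/well in RPMI with 5% FBS, dosed after 2 h and incubated 48 h at 37C. CellTiter-Glo luminescence normalized to DMSO and no-cell wells; concentration-response curves fitted and classed.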
HepG2 tox-1: qHTS for Inhibitors of TGF-b: Cytotox Counterscreen; HepG2 CAGA-GFP viability, ATP luminescence, 18 h; Potency, µM (doses to about 46.1 µM), without a hit: at the top dose activity change, negative = cytotoxicity, most hits filed as cytotoxic; hit rate 0.76% among 410,000; further: potency means the concentration at half of the fitted maximal effect
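CellTiter-Glo luminescence gave cytotoxicity after 18 hours at 37 degrees C. The cells were HepG2 CAGA-GFP in 1% FBS DMEM, stimulated with 500 pg/mL TGF-beta after compound addition. %Activity was normalised to no-cell wells (complete cell-killing) and DMSO (no toxicity), and curves were fitted and classified.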
TGFb CAGA inh: qHTS for Inhibitors of TGF-b: Confirmation of Cherry Picks | shares compounds with TGFb inhibitor | HepG2 CAGA-GFP TGF-b reporter, GFP fluorescence, 18 h; cells stimulated with TGF-beta, 500 pg/mL | Potency, µM (highest dose often 46.1 µM), for the others: top-dose activity, negative = inhibition, most hits filed as inhibitors | hit rate 63% among 1,600 | AID 720534, 2013; further: potency means the concentration at half of the fitted maximal effect; on the % scale 0 is the no-effect control and ±100 the full control effect; nearly all actives have a fitted effect of over 65% in size
HepG2 tox-2: qHTS for Inhibitors of TGF-b: Cytotox Counterscreen for Cherry Picks; shares compounds with TGFb inhibitor; HepG2 CAGA-GFP viability, ATP luminescence, 18 h; cells stimulated with TGF-beta, 500 pg/mL; Potency, µM (highest dose often 46.1 µM), inactives show at the top dose activity, negative = cytotoxicity, actives largely listed as inhibitors; hit rate 27% among 1,600; AID 720535, 2013; further: potency means the concentration at half of the fitted maximal effect; on the % scale 0 is the no-effect control and ±100 the full control effect; nearly all actives have a fitted effect of over 70% in size
CCL64 TGFb inh: qHTS for Inhibitors of TGF-b: CCL64 Cells Orthogonal Assay for Cherry Picks | CCL64 CAGA-GFP reporter, TGF-b stimulated, GFP fluorescence, 18 h | AID 720536, 2013 | hit rate 41% among 1,600 | Potency, µM (highest dose often 46.1 µM), without a hit: at the highest dose activity, negative = inhibition, usual class: inhibitors | shares compounds with TGFb inhibitor; further: potency means the concentration at half of the fitted maximal effect; nearly all actives have a fitted effect of over 65% in size
TGFb COP inh: qHTS for Inhibitors of TGF-b: Hit Validation in HepG2 Cells using COP promoter; shares compounds with TGFb inhibitor; HepG2 COP-GFP TGF-b reporter, GFP fluorescence, 18 h; cells stimulated by added recombinant TGF-beta; Potency, µM (top dose mostly 46.1 µM), for the others: at the top dose activity, negative = inhibition, most hits filed as inhibitors; hit rate 3% among 1,600; further: potency means the concentration at half of the fitted maximal effect; nearly all actives have a fitted effect of over 70% in size
The depositor's hits bear a star. Unless noted, the call rests on the fitted dose curve; in most records, active means well fitted curve in the direction sought with a large enough effect; inconclusive means small, poorly fitted or top-dose-only effect, or another doubt; inactive means no such curve, though single readings can be large; an effect the other way counts as inactive or inconclusive.

For CCOC(=O)CN(C)C(=O)CCc1nnc(-c2ccc(-c3ccccc3)cc2)o1 the results were TGFb inhibitor -17%, Giardia kill -14, IL1B secr inh 9, HT1080 IDH1KD tx 1%, HT1080NT lethal -14% and HepG2 tox-1 0%.
For Cc1ccc(C2N=C(Nc3nc4ccccc4o3)NC3=C2C(=O)CC(C)(C)C3)cc1 (stereo not given) the results were TGFb inhibitor 1%, Giardia kill -1 and HepG2 tox-1 6%.
`O=C(Nc1cccc2ccccc12)c1ccc([N+](=O)[O-])s1` gave TGFb inhibitor 8.9µM*, Giardia kill -89*, IL1B secr inh 15, HT1080 IDH1KD tx inconclusive, HT1080NT lethal inconclusive, HepG2 tox-1 11µM*, TGFb CAGA inh 16µM*, HepG2 tox-2 26µM*, CCL64 TGFb inh inconclusive and TGFb COP inh 50%.
`COc1ccc(NC(=O)CSc2nnc(NC(=O)c3ccc(S(=O)(=O)N4CCOCC4)cc3)s2)cc1` gave TGFb inhibitor 2%, Giardia kill -18, IL1B secr inh -9, HT1080 IDH1KD tx 2%, HT1080NT lethal 19% and HepG2 tox-1 -17%.
Screening COc1ccc(C(=O)NCc2ccc(S(N)(=O)=O)cc2)cc1[N+](=O)[O-] returned TGFb inhibitor -13%, Giardia kill 2, IL1B secr inh 27, HT1080 IDH1KD tx 2%, HT1080NT lethal -2% and HepG2 tox-1 8%.
CC(C)CC(=O)NC(=S)NCCc1ccccc1 was read as TGFb inhibitor -6%, Giardia kill 4, IL1B secr inh -25, HT1080 IDH1KD tx 4%, HT1080NT lethal -9% and HepG2 tox-1 -20%.
Screening Cc1ccc(CN2CCN(Cc3nc(C(C)C)cs3)CC2CCO)cc1 (stereo not given) returned TGFb inhibitor -22%, Giardia kill -7, IL1B secr inh 2, HT1080 IDH1KD tx 3%, HT1080NT lethal -25% and HepG2 tox-1 0%.
COc1ccccc1-c1cc(NC=O)c2ncc(-c3cccc(C(=O)N(C)C)c3)n2c1 was read as TGFb inhibitor 7.9µM*, IL1B secr inh 19, HT1080 IDH1KD tx inconclusive, HT1080NT lethal inconclusive, HepG2 tox-1 -7%, TGFb CAGA inh 5.2µM*, HepG2 tox-2 -26%, CCL64 TGFb inh inconclusive and TGFb COP inh 10%.
Screening CC(=O)Nc1c(O)nc(SC/C=C/CSc2nc(O)c(NC(C)=O)c(=O)[nH]2)[nH]c1=O returned TGFb inhibitor 2%, Giardia kill 0, IL1B secr inh -2, HT1080 IDH1KD tx 12%, HT1080NT lethal 17% and HepG2 tox-1 1%.
For CC(C)C[C@@H]1NC(=O)[C@H](C(C)C)NC(=O)c2cc([N+](=O)[O-])cc(I)c2NCC[C@@H](C(N)=O)NC1=O the results were TGFb inhibitor inconclusive, Giardia kill 10, IL1B secr inh -6, HT1080 IDH1KD tx 7%, HT1080NT lethal 14% and HepG2 tox-1 -2%.
For CCOC(=O)Cn1nc(C)n(-c2ccccc2)c1=O the results were TGFb inhibitor -5%, Giardia kill -9, IL1B secr inh 1, HT1080 IDH1KD tx 4%, HT1080NT lethal 5% and HepG2 tox-1 -8%.
For COc1ccc(/C=C/C(=O)NCc2cnn(C)c2C)cc1COc1ccc(Br)cc1 the results were TGFb inhibitor inconclusive, Giardia kill -5, IL1B secr inh inconclusive, HT1080 IDH1KD tx inconclusive, HT1080NT lethal -22% and HepG2 tox-1 -2%.
`N#C/C(=N\Nc1ccc(Cl)cc1)C(=O)c1ccsc1` gave TGFb inhibitor inconclusive, Giardia kill -1, HT1080 IDH1KD tx inconclusive, HT1080NT lethal inconclusive, HepG2 tox-1 -27%, TGFb CAGA inh 8.2µM*, HepG2 tox-2 7.3µM*, CCL64 TGFb inh 21µM* and TGFb COP inh 15%.
`CCOC(=O)c1sc(NC(=O)Nc2ccc(Cl)cc2)cc1C` gave TGFb inhibitor 5.6µM*, Giardia kill -29, IL1B secr inh -103*, HT1080 IDH1KD tx inconclusive, HT1080NT lethal inconclusive, HepG2 tox-1 -27%, TGFb CAGA inh inconclusive, HepG2 tox-2 inconclusive, CCL64 TGFb inh 16µM* and TGFb COP inh 83%.
Screening COc1ccccc1Cc1c(-c2ccc(F)cc2)nc2ccc(Br)cn12 returned TGFb inhibitor 10µM*, IL1B secr inh 4, HT1080 IDH1KD tx inconclusive, HT1080NT lethal inconclusive, HepG2 tox-1 -32%, TGFb CAGA inh inconclusive, HepG2 tox-2 inconclusive, CCL64 TGFb inh inconclusive and TGFb COP inh 43%.
`CCOc1ccc(C(=O)c2cc([N+](=O)[O-])ccc2N2CCOCC2)cc1` gave TGFb inhibitor 1.1µM*, Giardia kill 5, IL1B secr inh 8, HT1080 IDH1KD tx 0.026µM*, HT1080NT lethal 0.037µM*, HepG2 tox-1 -32%, TGFb CAGA inh inconclusive, HepG2 tox-2 -3%, CCL64 TGFb inh 0.73µM* and TGFb COP inh 1%.
